Assay results as given in PubChem BioAssay AID720517 (National Center for Advancing Translational Sciences (NCATS), 2013).
Records with an inconclusive call do not appear. The source made the active and inactive calls. Calls come from the whole dose curve; as a rule, active = well fitted activation curve with a large enough effect; inconclusive = small, poorly fitted or top-dose-only effect; inactive = flat fitted curve, though single readings scatter.

assay: qHTS for Inhibitors of Cell Surface uPA Generation: FP59 Counterscreen for Cherry-picked Compounds; conditions: FP59 anthrax toxin cytotoxicity counterscreen, cells; series mostly up to 115 µM; activity (protection from FP59): at the top concentration; for activity (protection from FP59): 0% is about no effect
Potency is the fitted concentration of half-maximal effect.

SMILES	activity (protection from FP59)	Potency
Cc1ccc(/C=N/NC(=O)c2ccc3nc[nH]c3c2)s1	-1.64% (inactive)	
COc1ccc(CCNC(=O)CSc2nc(N)c3c(C)c(C)oc3n2)cc1OC	-1.33% (inactive)	
Cc1ccc(C)c(-c2ccc(=O)n(Cc3c(F)cccc3Cl)n2)c1	8.52% (inactive)	
COc1ccccc1CCNC(=O)C(=O)NCC1OCCN1S(=O)(=O)c1ccc(OC)c(OC)c1 (centres undefined)	-1.42% (inactive)	
Cc1cccc(NC(=O)C2CCCN(S(=O)(=O)c3ccc4[nH]c(=O)ccc4c3)C2)c1 (centres undefined)	-1.46% (inactive)	
Cc1ccc(C)c(N2N=C(C(=O)N(CC(C)C)c3c(N)n(Cc4ccccc4)c(=O)[nH]c3=O)CCC2=O)c1	-1.04% (inactive)	
CC(C)C1Oc2ccccc2N(CC(=O)NC2CCCCC2)C1=O (centres undefined)		58.5 µM (active)
COc1ccc(N2CCN(S(=O)(=O)c3ccc4c(c3)NC(=O)CS4)CC2)cc1	-1.35% (inactive)	
CCn1c2ccccc2c2n[nH]c(=S)nc21	-1.35% (inactive)	
O=C1CCCC/C1=C\Nc1ccc(S(=O)(=O)Nc2cnc3ccccc3n2)cc1	-1.53% (inactive)	
CC1Cc2nc(SCC(=O)N3CCCC3)n(C)c(=O)c2S1 (centres undefined)	-1.46% (inactive)	
OCCN(Cc1ccccc1)CC(O)COc1ccc2c(c1)OCO2 (centres undefined)	-0.687% (inactive)	
CCOC(=O)C1CCN(CC(=O)Nc2cc(C)nn2-c2nc3ccccc3s2)CC1	0.65% (inactive)	
O=C(c1cc2cc([N+](=O)[O-])ccc2s1)N1CCOCC1	-1.5% (inactive)	
O=C(NCCOc1ccc(F)cc1)C1CCN(S(=O)(=O)c2ccccc2)CC1	-1.44% (inactive)	
CCOC(=O)Oc1c(OC)cc(C(=O)O[C@@H]2C[C@@H]3CN4CCc5c([nH]c6cc(OC)ccc56)[C@H]4C[C@@H]3[C@H](C(=O)OC)[C@H]2OC)cc1OC	2.97% (inactive)	
CC/C(=N\Nc1ccccc1[N+](=O)[O-])c1ccc(O)cc1	-1.24% (inactive)	
Cc1nc(SCc2nc3ccccc3[nH]2)c2oc3cc([N+](=O)[O-])ccc3c2n1	-0.853% (inactive)	
COCCn1nnnc1C(C(C)C)N1CCCC(C)C1 (centres undefined)	-1.3% (inactive)	
COc1ccc(CN2CCN(Cc3ccc(C(F)(F)F)cc3)CC2)cc1	-1.38% (inactive)	

SMILES	activity (protection from FP59)	Potency
O=C(NC1CCCC1)c1nc2c(nnn2Cc2ccccc2Cl)c(=O)[nH]1	-0.974% (inactive)	
O=C1NCCN1C(=O)N(c1ccccc1)c1ccccc1	-1.48% (inactive)	
O=C1[C@H]2[C@@H](c3ccc(F)cc3)N3C(=O)N(c4ccccc4)C(=O)[C@@]3(Cc3ccc(Cl)cc3)[C@H]2C(=O)N1C1CCCCC1	-0.827% (inactive)	
Cn1nc(C(C)(C)C)c([N+](=O)[O-])c1C(=O)N1CCOCC1	-1.4% (inactive)	
CC(=O)[C@@]1(O)[C@H](C)CC2C3CC=C4CC(OP(=O)(O)O)CC[C@]4(C)C3CC[C@@]21C (some centres undefined)	-1.22% (inactive)	
Cc1cccc(N2C(=O)c3cccc(Oc4ccc(Cl)cc4)c3C2=O)c1	-0.698% (inactive)	
C#CCOCCOCCOCCNc1nc(N2CCOCC2)nc(N2CCN(C(=O)[C@H](CCC(=O)O)n3cc([C@@H](N)CCCCN)nn3)CC2)n1	-1.42% (inactive)	
CN(C)c1cccc(Oc2nc3c(c(=O)n(C)c(=O)n3C)n2C)c1	-1.39% (inactive)	
Cc1ccc2[nH]c(CN3CCN(C)C(CCO)C3)c(C)c2c1 (centres undefined)	-1.44% (inactive)	
Cc1nc2ccc(Br)cn2c1C(=O)N/N=C\c1ccccc1Cl	-1.29% (inactive)	
COc1cccc(NC(=S)NCc2ccc3c(c2)cc(C)n3C)c1	-0.806% (inactive)	
COc1ccc(/C(C)=N/N2CCOCC2)c(O)c1	-1.43% (inactive)	
COc1cc(N/C(N)=N/c2nc(C)cc(C)n2)cc(OC)c1	-1.6% (inactive)	
N#Cc1cccc(NC(=O)Cn2cnc(S(=O)(=O)N3CCOCC3)c2)c1	-1.37% (inactive)	
CCCNC(=O)C1CCC(CNS(=O)(=O)c2ccc3c(c2)CC(C)N3C(C)=O)CC1 (centres undefined)	-1.46% (inactive)	
O=C(CCCC(=O)N1CCN(c2ccccc2F)CC1)c1ccccc1	-1.35% (inactive)	
CC(C)(C)C(=O)NCCc1nc2ccccc2n1CC(=O)c1ccc(Cl)cc1	0.0081% (inactive)	
Brc1ccsc1/C=N/Nc1ccccc1	0.415% (inactive)	
COc1ccccc1C(=O)Nc1cccc(C(=O)c2ccccc2)c1	-0.645% (inactive)	
